# Test results published in ChEMBL document CHEMBL3988442, “University of Dundee, Small-Polar-MMV Screening Library” (2021).
# Out of some 66,000 compounds screened, about 960 (1.5%) showed an effect of 50% or more. Many of the other results were omitted from the sample, so strong results are more common in it than they were.
# System: Trypanosoma brucei
# Test: Trypanosoma brucei 72 hour study
# Assay type: functional, organism-based
# Parameters: scale not given: in the data most compounds retested in dose-response had high values
smiles,measurement,setting,value
CN(C)CCN1C2(CCN(Cc3nccs3)C2)c2ccccc2S1(=O)=O.O=C(O)C(F)(F)F.O=C(O)C(F)(F)F (stereo unspecified),Percent Effect,"30.3 µM, […]",-461.1%
O=C(O)C(F)(F)F.O=C([C@H]1CC[C@@H]2[C@@H](CCN2C2CCCCC2)O1)N1CCOCC1,Percent Effect,"30.3 µM, […]",2.517%
Cc1cc(C)c(C#N)c(NCCn2cnnc2C(C)C)n1,Percent Effect,"30 µM, 30.03 µM",-40.75%
Cc1cccc(C2CCCN2Cc2nc(N)nc(N(C)C)n2)c1C (stereo unspecified),Percent Effect,"30 µM, 30.03 µM",100.5%
COc1cc(OC)c(C2Nc3cc(Cl)ccc3C3=NCCN32)cc1OC (stereo unspecified),Percent Effect,"30 µM, 30.03 µM",4.882%
COc1cccc(OC)c1CN1CC(=O)N(c2ccc(C)cc2)CC1C (stereo unspecified),Percent Effect,"30 µM, 30.03 µM",102.6%
CC(C)CNc1cc(-c2c[nH]nc2C2CCN(C(=O)C3CC3)C2)ccn1 (stereo unspecified),Percent Effect,"30.3 µM, […]",100.1%
Cc1oncc1C(=O)N1CC2CC1(C(=O)N(C)C)C2,Percent Effect,"30.3 µM, […]",-15.18%
Nc1cc(-c2c[nH]nc2C2CCCCN2C(=O)C2CCCC2)ccn1 (stereo unspecified),Percent Effect,"30.3 µM, […]",11.59%
Cc1ccc2nc(-c3nc4c([nH]3)CC(C)(C)CNC4=O)cn2c1,Percent Effect,"30 µM, 30.03 µM",106.8%
COC(=O)CCNC(=O)c1cnc(Cc2ccc(F)cc2)s1,Percent Effect,"30 µM, 30.03 µM",3.867%
CN(C)S(=O)(=O)c1ccc(-c2nc(C#N)c(NC3CC3)o2)o1,Percent Effect,"30 µM, 30.03 µM",-26.91%
CC1=N[C@@]2(CC[C@@H]3CN(Cc4ccccc4C)C[C@@H]32)C(=O)N1CC1CC1.O=C(O)C(F)(F)F,Percent Effect,"30.3 µM, […]",-63.56%
COc1ccc(C2Nc3ccccc3C3=NCCCN32)cc1OC (stereo unspecified),Percent Effect,"30 µM, 30.03 µM",-8.154%
CCC(NC(=O)C1CCN(S(C)(=O)=O)CC1)c1ccc(C)c(C)c1 (stereo unspecified),Percent Effect,"30 µM, 30.03 µM",-5.711%
CC(C)C(=O)N1CCCC2(C1)CN(c1nncs1)CCO2.O=C(O)C(F)(F)F (stereo unspecified),Percent Effect,"30.3 µM, […]",-91.97%
CCSc1cncc(N2CCC(C(=O)NC(C)C(C)C)CC2)n1 (stereo unspecified),Percent Effect,"30.3 µM, […]",8.608%
O=C(NCc1ccc2c(c1)OCO2)c1ccc(N2CCCCCC2)nc1,Percent Effect,"30 µM, 30.03 µM",-3.476%
CCc1cc(CNC(=O)c2cc(NC(=O)C(C)C)ccc2Cl)[nH]n1,Percent Effect,"30.3 µM, […]",61.59%
Cc1cc(C)n(CC2CN(c3nnc(C)c(C)c3C#N)CCO2)n1 (stereo unspecified),Percent Effect,"30.3 µM, […]",5.324%
O=C(CCn1cccc1)N1CCc2[nH]nc(COc3ccccc3)c2C1,Percent Effect,"30 µM, 30.03 µM",-16.91%
CNCCNc1ccc(-c2nc(-c3cccc(OC)c3OC)no2)cn1,Percent Effect,"30 µM, 30.03 µM",17.24%
Cc1nc(CN2CCC3(CC2)NC(=O)CC3c2ccccc2)cs1.O=C(O)C(F)(F)F (stereo unspecified),Percent Effect,"30.3 µM, […]",10.42%
CCO[C@@H]1CCN(c2ccc(C)nn2)[C@@H]1Cc1cnn(C)c1,Percent Effect,"30.3 µM, […]",-24.65%
Cc1cc(F)cc2c(N3CCS(=O)(=O)CC3)c(C#N)cnc12,Percent Effect,"30.3 µM, […]",6.61%
Cc1noc(C)c1CN1CCc2ncnc(-c3ccccc3)c2CC1.O=C(O)C(F)(F)F,Percent Effect,"30.3 µM, […]",-55.88%
CCn1ncc2c1CCCC2NCc1cccc2c1OCCO2 (stereo unspecified),Percent Effect,"30 µM, 30.03 µM",6.251%
CC(C)(C)n1ncc2c1CCCC2NCc1cccc2c1OCCO2 (stereo unspecified),Percent Effect,10 µM,0.9444%
same,Percent Effect,"30.3 µM, […]",51.24%
CC(C)(C)n1ncc2c1CCCC2NCc1cccc2c1OCO2 (stereo unspecified),Percent Effect,"30 µM, 30.03 µM",-18.28%
Cc1ccc(N2C[C@H](C)[C@]3(CCN(c4cccnc4)C3=O)C2)nn1.O=C(O)C(F)(F)F.O=C(O)C(F)(F)F,Percent Effect,"30.3 µM, […]",-32.51%
O=C(NC1CCCC1)[C@@H]1C[C@@H]2CCN(Cc3ccoc3)C[C@H]2O1.O=C(O)C(F)(F)F,Percent Effect,"30.3 µM, […]",-88.78%
Cc1nc(CN2CCO[C@@H]3CN(C(=O)CN(C)C)CC[C@@H]3C2)cs1,Percent Effect,"30 µM, 30.03 µM",8.371%
Cc1nc(CN2CCO[C@@H]3CN(C(=O)CC4CC4)C[C@@H]3C2)cs1.O=C(O)C(F)(F)F,Percent Effect,"30 µM, 30.03 µM",48.86%
Cc1nc(CN2CCO[C@@H]3CN(C(=O)CC4CC4)CC[C@@H]3C2)cs1,Percent Effect,"30 µM, 30.03 µM",61.23%
CCC(=O)N1CCC2(CC1)C(c1cccnc1)CC(=O)N2CCOC.O=C(O)C(F)(F)F (stereo unspecified),Percent Effect,"30.3 µM, […]",-33.93%
CO[C@H]1CN(C(=O)c2cccnc2)[C@@H]2CCCO[C@H]12.O=C(O)C(F)(F)F,Percent Effect,"30.3 µM, […]",-49.74%
COc1cccc(CNC(C)C)c1OCc1ccc(C)cc1.Cl,Percent Effect,"30 µM, 30.03 µM",-4.618%
COc1cc(CNCC(C)O)cc(Cl)c1OCc1ccc(C)cc1.Cl (stereo unspecified),Percent Effect,"30 µM, 30.03 µM",97.25%
CC(O)CNCc1ccc(OCc2ccc3c(c2)OCCO3)cc1.Cl (stereo unspecified),Percent Effect,"30 µM, 30.03 µM",-67.49%
COc1ccc(C[C@H]2CNCC[C@H]2OC)cc1.O=C(O)C(F)(F)F,Percent Effect,"30.3 µM, […]",13.15%
Cl.c1cnc(N2CCCC(NCc3ccc(-n4ccnc4)cc3)C2)nc1 (stereo unspecified),Percent Effect,"30.3 µM, […]",10.24%
Cc1n[nH]c2ncc(CNC3CCCN(c4ncccn4)C3)cc12.Cl (stereo unspecified),Percent Effect,"30 µM, 30.03 µM",72.79%
Cc1n[nH]c2ncc(CNC3CCN(Cc4ccccn4)CC3)cc12.Cl,Percent Effect,"30 µM, 30.03 µM",-2.543%
CC(C)[C@@H]1CN(S(=O)(=O)c2cccc(C(=O)O)c2)C[C@H]1N(C)C,Percent Effect,"30 µM, 30.03 µM",98.32%
COc1cccc(S(=O)(=O)N2C[C@@H](N(C)C)[C@H](C(C)C)C2)c1,Percent Effect,"30 µM, 30.03 µM",-34.95%
CC(C)S(=O)(=O)N1CCC(Cc2cccc(C(=O)O)c2)C1 (stereo unspecified),Percent Effect,"30 µM, 30.03 µM",-22.39%
COCCN1CC2(CCOCC2)c2cc(NC(=O)C3CC=CC3)ccc21.O=C(O)C(F)(F)F,Percent Effect,"30.3 µM, […]",4.18%
COc1cc(-c2cc(-c3ccn(C)c3)nc(N)c2C#N)cc(OC)c1O,Percent Effect,"30 µM, 30.03 µM",-22.54%
Cc1noc(C)c1-c1ccc(C2CCCN2C(=O)Cn2ccnc2)nc1 (stereo unspecified),Percent Effect,"30.3 µM, […]",-4.122%
CN(C)C(=O)CN1CCCC(c2cncc(-c3cccc(Cl)c3)n2)C1 (stereo unspecified),Percent Effect,"30.3 µM, […]",53.32%
CN(C)C(=O)CN1CCCC(c2nccnc2-c2cccc(Cl)c2)C1 (stereo unspecified),Percent Effect,"30.3 µM, […]",-2.355%
CN(C)C(=O)CN1CCC(c2cncc(-c3cccc(Cl)c3)n2)CC1,Percent Effect,"30.3 µM, […]",45.69%
CO[C@H]1C[C@@H]2CN(C(=O)c3cccc4c3OCCO4)C[C@@H]2C1,Percent Effect,"30.3 µM, […]",-23.55%
O=C(C1CC1)N1CC[C@H](O)[C@@H]1Cc1ccccc1,Percent Effect,"30.3 µM, […]",-5.545%
CC(C)c1cc(N2CC[C@H](F)C2)n2nccc2n1,Percent Effect,"30.3 µM, […]",99.84%
CC(C)c1cc(N2CCC(N(C)C)C2)n2nccc2n1 (stereo unspecified),Percent Effect,"30.3 µM, […]",4.814%
CC(C)c1cc(N2CCC(C(C)N3CCCC3)CC2)n2nccc2n1 (stereo unspecified),Percent Effect,"30.3 µM, […]",88.53%
CC(C)c1cc(N2CCSCC2)n2nccc2n1,Percent Effect,"30.3 µM, […]",-15.7%
CC(C)c1cc(N2CCC(N)CC2)n2nccc2n1,Percent Effect,"30 µM, 30.03 µM",38.85%
CC(C)c1cc(N2CCC[C@H](N)C2)n2nccc2n1,Percent Effect,"30.3 µM, […]",-37.71%
